Counter-ions that a name gives are not always drawn.
Tested on: Drosophila S2 cl14 SmoIP sensor cells
Assay: normalized SmoIP GFP fluorescence (untreated unstimulated = 0%, untreated Hh-stimulated = 100%); higher = more Smo activation sensor fluorescence
Settings: stimulation: Hh conditioned medium (+Hh); compound concentration: 2 uM; 24 h
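Further: flow cytometry read-out as median GFP intensity of gated cells, compounds added 30 min before Hh-conditioned or mock medium, mock-treated cells serving as unstimulated baseline.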

Compound | normalized SmoIP GFP fluorescence [%]
Cc1c(Cl)cccc1Nc1ccccc1C(=O)O [tolfenamic-acid] | 88.3
COc1cc2c(cc1OC)CN(CCc1ccc(NC(=O)c3cc(OC)c(OC)cc3NC(=O)c3cnc4ccccc4c3)cc1)CC2 [tariquidar] | 120
O=C(NNc1ccccc1)c1ccncc1 | 105
O=C(C[S+]([O-])Cc1ccco1)NC/C=C\COc1cc(CN2CCCCC2)ccn1 (stereo unspecified) [lafutidine] | 113
CCN(CC)CCOc1ccc(/C(=C(\Cl)c2ccccc2)c2ccccc2)cc1 [Clomifene-citrate-Serophene] | 139
CC[C@H](C)C(=O)O[C@@H]1C[C@@H](C)C=C2C=C[C@H](C)[C@@H](CC[C@@H]3C[C@@H](O)CC(=O)O3)[C@H]21 [lovastatin-mevacor] | 123
Cc1c(C(=O)NN2CCCCC2)nn(-c2ccc(Cl)cc2Cl)c1-c1ccc(Cl)cc1 | 107
CC(C)OC(=O)C1=CN(C(=O)c2ccc(F)c(F)c2)CC(C)(C)c2c1[nH]c1ccccc21 | 117
Cc1c(NC(=O)OC[C@@H]2COCCN2)cn2ncnc(Nc3ccc4c(cnn4Cc4cccc(F)c4)c3)c12 | 128
CCOC(=O)C1=C(C)NC(C)=C(C(=O)OC)C1c1cccc([N+](=O)[O-])c1 (stereo unspecified) [Nitrendipine] | 117
CCCNC(=O)Nc1ccc(Oc2ncnc3cc(OC)c(OC)cc23)cc1Cl | 105
CC(C)(Oc1ccc(C2CC2(Cl)Cl)cc1)C(=O)O (stereo unspecified) [ciprofibrate] | 108
CO[C@H]1/C=C\C=C(/C)C(=O)NC2=CC(=O)C(NCCN(C)C)=C(C[C@@H](C)C[C@H](OC)[C@H](O)[C@@H](C)/C=C(\C)[C@@H]1OC(N)=O)C2=O [17-DMAG,Hydrochloride-Salt] | 219
CN(C)Cc1ccc(S(=O)(=O)n2ccc(/C=C/C(=O)NO)c2)cc1 [resminostat-ras2410] | 140
c1cncc(CN2CCC(n3ncc4c(N5CCOCC5)nc(-c5ccc6[nH]ccc6c5)nc43)CC2)c1 | 104
COc1cc(Nc2c(C#N)cnc3cc(OCCCN4CCN(C)CC4)c(OC)cc23)c(Cl)cc1Cl [Bosutinib] | 143
CN(C)CC/C=C1/c2ccccc2Sc2ccc(Cl)cc21 [Chlorprothixene] | 106
Cn1c(=O)c(F)c(Nc2ccc(I)cc2F)c2c(=O)n(C[C@@H](O)CO)cnc21 | 262
Clc1ccc(Nc2nnc(Cc3ccncc3)c3ccccc23)cc1 [Vatalanib,Dihydrochloride-Salt] | 125

Compound | normalized SmoIP GFP fluorescence [%]
CC(C)N(CCCNC(=O)Nc1ccc(C(C)(C)C)cc1)C[C@H]1O[C@@H](n2cc(Br)c3c(N)ncnc32)[C@H](O)[C@@H]1O | 140
CC(C)NCC(O)COc1cccc2ccccc12 (stereo unspecified) [propranolol-hcl] | 111
CCCCCCCCc1ccc(CCC(N)(CO)CO)cc1 | 107
CCc1ccc(OCc2ccccc2C(=O)Nc2ccc3nc(C)cc(N)c3c2)cc1 | 164
COc1cc2ncnc(Nc3ccc(F)c(Cl)c3)c2cc1NC(=O)/C=C/CN1CCCCC1 | 163
COCCOC(=O)C1=C(C)NC(C)=C(C(=O)OC/C=C/c2ccccc2)C1c1cccc([N+](=O)[O-])c1 (stereo unspecified) [Cilnidipine] | 112
CCN(CC)CCNC(=O)c1c(C)[nH]c(/C=C2\C(=O)Nc3ccc(F)cc32)c1C [Sunitinib-Malate-(Sutent)] | 182
Cn1c(=O)cc(N2CCC[C@@H](N)C2)n(Cc2cc(F)ccc2C#N)c1=O [trelagliptin] | 104
Cc1ccc2c(c1)C(=O)C1(O)CCN(c3ccccc3)C1=N2 (stereo unspecified) [blebbistatin] | 105
NC(=O)c1ccc(N(C(N)=O)c2c(F)cccc2F)nc1-c1ccc(F)cc1F | 103
Cc1cc(Nc2cc(N3CCN(C)CC3)nc(/C=C/c3ccccc3)n2)n[nH]1 | 136
C[C@H](N[C@@H](CCc1ccccc1)C(=O)O)C(=O)N1CCC[C@H]1C(=O)O [Enalaprilat] | 117
CC(=O)Nc1ccc(C(=O)Nc2ccccc2N)cc1 [ci994-tacedinaline] | 129
C[C@H](Cn1cnc2c(N)ncnc21)OCP(=O)(O)O [Tenofovir] | 104
NC(=O)C(c1ccccc1)(c1ccccc1)[C@@H]1CCN(CCc2ccc3c(c2)CCO3)C1 [darifenacin-hydrobromide] | 116
CCCC(=O)OCOC(=O)C1=C(C)NC(C)=C(C(=O)OC)C1c1cccc(Cl)c1Cl (stereo unspecified) [cleviprex-clevidipine] | 119
CC(=O)Nc1ccc(NC(=S)NC(=O)c2ccc(C(C)(C)C)cc2)cc1 [tenovin-1] | 97
Nc1nc(N)c2nc(-c3cccc(O)c3)cnc2n1 | 108
COc1ccc(-c2ccc3ncc4c(c3c2)n(-c2ccc(N3CCNCC3)c(C(F)(F)F)c2)c(=O)n4C)cn1 | 66.3

Same assay, conditions: stimulation: mock conditioned medium (-Hh); compound concentration: 2 uM; 24 h

Compound | normalized SmoIP GFP fluorescence [%]
Cc1c(Cl)cccc1Nc1ccccc1C(=O)O [tolfenamic-acid] | -15.3
COc1cc2c(cc1OC)CN(CCc1ccc(NC(=O)c3cc(OC)c(OC)cc3NC(=O)c3cnc4ccccc4c3)cc1)CC2 [tariquidar] | 2.77
O=C(NNc1ccccc1)c1ccncc1 | -2.71
O=C(C[S+]([O-])Cc1ccco1)NC/C=C\COc1cc(CN2CCCCC2)ccn1 (stereo unspecified) [lafutidine] | -9.85
CCN(CC)CCOc1ccc(/C(=C(\Cl)c2ccccc2)c2ccccc2)cc1 [Clomifene-citrate-Serophene] | -11.6
CC[C@H](C)C(=O)O[C@@H]1C[C@@H](C)C=C2C=C[C@H](C)[C@@H](CC[C@@H]3C[C@@H](O)CC(=O)O3)[C@H]21 [lovastatin-mevacor] | -14.7
Cc1c(C(=O)NN2CCCCC2)nn(-c2ccc(Cl)cc2Cl)c1-c1ccc(Cl)cc1 | 2.46
CC(C)OC(=O)C1=CN(C(=O)c2ccc(F)c(F)c2)CC(C)(C)c2c1[nH]c1ccccc21 | 12.5
Cc1c(NC(=O)OC[C@@H]2COCCN2)cn2ncnc(Nc3ccc4c(cnn4Cc4cccc(F)c4)c3)c12 | 16.5
CCOC(=O)C1=C(C)NC(C)=C(C(=O)OC)C1c1cccc([N+](=O)[O-])c1 (stereo unspecified) [Nitrendipine] | -12
CCCNC(=O)Nc1ccc(Oc2ncnc3cc(OC)c(OC)cc23)cc1Cl | -6.51
CC(C)(Oc1ccc(C2CC2(Cl)Cl)cc1)C(=O)O (stereo unspecified) [ciprofibrate] | -5.35
CO[C@H]1/C=C\C=C(/C)C(=O)NC2=CC(=O)C(NCCN(C)C)=C(C[C@@H](C)C[C@H](OC)[C@H](O)[C@@H](C)/C=C(\C)[C@@H]1OC(N)=O)C2=O [17-DMAG,Hydrochloride-Salt] | 44.8
CN(C)Cc1ccc(S(=O)(=O)n2ccc(/C=C/C(=O)NO)c2)cc1 [resminostat-ras2410] | -5.8
c1cncc(CN2CCC(n3ncc4c(N5CCOCC5)nc(-c5ccc6[nH]ccc6c5)nc43)CC2)c1 | -4.53
COc1cc(Nc2c(C#N)cnc3cc(OCCCN4CCN(C)CC4)c(OC)cc23)c(Cl)cc1Cl [Bosutinib] | 9.08
CN(C)CC/C=C1/c2ccccc2Sc2ccc(Cl)cc21 [Chlorprothixene] | -0.378
Cn1c(=O)c(F)c(Nc2ccc(I)cc2F)c2c(=O)n(C[C@@H](O)CO)cnc21 | 47.8
Clc1ccc(Nc2nnc(Cc3ccncc3)c3ccccc23)cc1 [Vatalanib,Dihydrochloride-Salt] | -9.22

Compound | normalized SmoIP GFP fluorescence [%]
CC(C)N(CCCNC(=O)Nc1ccc(C(C)(C)C)cc1)C[C@H]1O[C@@H](n2cc(Br)c3c(N)ncnc32)[C@H](O)[C@@H]1O | 0.986
CC(C)NCC(O)COc1cccc2ccccc12 (stereo unspecified) [propranolol-hcl] | -1.63
CCCCCCCCc1ccc(CCC(N)(CO)CO)cc1 | -0.0369
CCc1ccc(OCc2ccccc2C(=O)Nc2ccc3nc(C)cc(N)c3c2)cc1 | 14.4
COc1cc2ncnc(Nc3ccc(F)c(Cl)c3)c2cc1NC(=O)/C=C/CN1CCCCC1 | 12.5
COCCOC(=O)C1=C(C)NC(C)=C(C(=O)OC/C=C/c2ccccc2)C1c1cccc([N+](=O)[O-])c1 (stereo unspecified) [Cilnidipine] | 2.97
CCN(CC)CCNC(=O)c1c(C)[nH]c(/C=C2\C(=O)Nc3ccc(F)cc32)c1C [Sunitinib-Malate-(Sutent)] | 90.8
Cn1c(=O)cc(N2CCC[C@@H](N)C2)n(Cc2cc(F)ccc2C#N)c1=O [trelagliptin] | 3.18
Cc1ccc2c(c1)C(=O)C1(O)CCN(c3ccccc3)C1=N2 (stereo unspecified) [blebbistatin] | -0.378
NC(=O)c1ccc(N(C(N)=O)c2c(F)cccc2F)nc1-c1ccc(F)cc1F | -3.5
Cc1cc(Nc2cc(N3CCN(C)CC3)nc(/C=C/c3ccccc3)n2)n[nH]1 | 23.8
C[C@H](N[C@@H](CCc1ccccc1)C(=O)O)C(=O)N1CCC[C@H]1C(=O)O [Enalaprilat] | -0.265
CC(=O)Nc1ccc(C(=O)Nc2ccccc2N)cc1 [ci994-tacedinaline] | -4.13
C[C@H](Cn1cnc2c(N)ncnc21)OCP(=O)(O)O [Tenofovir] | -4.47
NC(=O)C(c1ccccc1)(c1ccccc1)[C@@H]1CCN(CCc2ccc3c(c2)CCO3)C1 [darifenacin-hydrobromide] | 0.0767
CCCC(=O)OCOC(=O)C1=C(C)NC(C)=C(C(=O)OC)C1c1cccc(Cl)c1Cl (stereo unspecified) [cleviprex-clevidipine] | -12.9
CC(=O)Nc1ccc(NC(=S)NC(=O)c2ccc(C(C)(C)C)cc2)cc1 [tenovin-1] | -4.47
Nc1nc(N)c2nc(-c3cccc(O)c3)cnc2n1 | -4.7
COc1ccc(-c2ccc3ncc4c(c3c2)n(-c2ccc(N3CCNCC3)c(C(F)(F)F)c2)c(=O)n4C)cn1 | -7.6

Source: the supplement of paper PMC5662767
